Methyltransferases: Primary Screen for Target Class Profiling of Small Molecule Inhibitors of Methyltransferases. purified enzyme, MTase-Glo SAH luminescence; active compounds read low. calls only at 40 µM. 25,000 tested, 3.9% active. AID 1745853, 2022; call rule not given here
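Each enzyme was assayed with SAM and its substrate. SAH formation detected by MTase-Glo luminescence; single-point 40 uM screen[…].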
* hit, by the source's call; i = inactive; + = active, no number; ! = not confirmed by another sample. Shown is part of a subset that was picked to be rich in hits. On the % scale 0 is the no-effect control and ±100 the full control effect.

SMILES	Methyltransferases
CC(C)=CC/C=C(/C)[C@H]1CC[C@]2(C)[C@@H]1[C@H](O)CC1[C@@]3(C)CC[C@H](O)C(C)(C)[C@@H]3[C@@H](O[C@@H]3O[C@H](CO)[C@@H](O)[C@H](O)[C@H]3O[C@@H]3O[C@@H](C)[C@H](O)[C@@H](O)[C@H]3O)C[C@]12C (stereo partly drawn)	i
CN(CCCNC(=O)C1(CCO)CC12CCOCC2)C1CCCCC1 (stereo not drawn)	i
CCC(C)NC(=O)c1ccc2c(=O)n(Cc3ccccc3)c3nn(Cc4ccc(F)cc4)c(=O)n3c2c1 (stereo not drawn)	i
CN(C)C(=O)N1CCC2(CC1)CC(c1cccc(C(F)(F)F)c1)=NO2	i
O=C(NCc1ccc(Cl)nc1)c1cc2cccnn2n1	i
Fc1ccc(N2CCCCC2)c(NC(=S)c2ccncc2)c1	+
C=Cc1ccc(O[C@@H]2O[C@H](CO[C@@H]3O[C@@H](C)[C@H](O)[C@@H](O)[C@H]3O)[C@@H](O)[C@H](O)[C@H]2O)cc1	i
CC(C)NC(=O)c1ccc2c(=O)n(Cc3ccccc3)c3nnc(SCC(=O)c4ccccc4)n3c2c1	i
CCc1ccc(CN2C(=O)c3cc4ccccc4n3CC2(C)C(=O)NCCCOC(C)C)cc1 (stereo not drawn)	i
CCOCCCNC(=O)CCc1nnc2n(Cc3ccc(F)cc3)c(=O)c3ccccc3n12	i
COC(=O)C1=CO[C@@H](O[C@@H]2O[C@H](CO)[C@@H](O)[C@H](O)[C@H]2O)[C@@H]2[C@@H](C(=O)OC)[C@@H](O)C(O)[C@H]12 (stereo partly drawn)	i
CCOc1ccc(NC(=O)N2CCn3cccc3C2C)cc1 (stereo not drawn)	i
COc1cc2c(=O)[nH]c3c(C(=O)NCc4ccc5c(c4)OCO5)sc(=S)n3c2cc1OC	i
COc1ccc(C)cc1NS(=O)(=O)c1ccc2[nH]c(=O)[nH]c2c1	i
O=Nc1ccc2oc(=O)ccc2c1	+
Cc1cc(NC2CCCCC2)nc(-n2nc(C)cc2C)n1	i
CC1CCC(NC(=O)CCc2nnc3n(Cc4ccc(Cl)cc4)c(=O)c4ccccc4n23)CC1 (stereo not drawn)	i
Cc1ccc(CNC(=O)c2ccc3c(=O)[nH]c4c(C(=O)NCC5CCCO5)sc(=S)n4c3c2)cc1 (stereo not drawn)	i
Cc1ccc(CNC(=O)C2(C)Cn3nc(C(=O)NCc4ccccc4C)cc3C(=O)N2C)cc1 (stereo not drawn)	i
COc1cc(C(=O)NC(=S)Nc2cccc(NC(=O)c3ccccc3)c2)cc(OC)c1OC	i
CC(C)CNC(=O)c1ccc2c(=O)n(Cc3ccccc3)c3nn(Cc4cccc(Cl)c4)c(=O)n3c2c1	i
CCc1cc2c(cc3n2CC(C)(C(=O)NC2CCCCC2)N(c2ccc(C)c(C)c2)C3=O)s1 (stereo not drawn)	i
CC(C)c1cc2c(c(O)c1O)[C@@]13CCCC(C)(C)C1[C@@H](O)[C@@H]2OC3=O (stereo partly drawn)	+
CCc1ccc(NC(=O)CSc2nnc3n(CC(C)C)c(=O)c4ccccc4n23)cc1	i
Nc1ncnc2c1c(-c1cnc3[nH]ccc3c1)nn2C1CCCC1	+
SMILES	Methyltransferases
O=C(O)CSc1cc(NS(=O)(=O)c2ccc(Br)cc2)c2ccccc2c1O	+
Cc1n[nH]c(C)c1CNc1cc(C2CC(O)C2)ncn1 (stereo not drawn)	i
CC(C)CNC(=O)c1ccc2c(=O)n(CC(C)C)c3nn(Cc4ccc(F)cc4Cl)c(=O)n3c2c1	i
CC(=O)N1CCN(NC(=O)c2ccc(F)cc2)CC1	i
Cc1cccc(NC(=O)N2Cc3c(sc4c3CCCC4)-n3cccc3C2c2ccccc2)c1 (stereo not drawn)	i
Cc1ccc(C(=O)Nc2ccc(S(=O)(=O)O)c3cc(S(=O)(=O)O)cc(S(=O)(=O)O)c23)cc1NC(=O)c1cccc(NC(=O)Nc2cccc(C(=O)Nc3cc(C(=O)Nc4ccc(S(=O)(=O)O)c5cc(S(=O)(=O)O)cc(S(=O)(=O)O)c45)ccc3C)c2)c1	+
Cc1ccc(CNS(=O)(=O)c2ccc3[nH]c(=O)[nH]c3c2)cc1	i
COc1cccc(CNc2nc3c(S(=O)(=O)c4ccccc4)nnn3c3ccc(Cl)cc23)c1	i
CCOC(=O)c1cccc(NC(=O)c2cc3n(n2)CC(C)(C(=O)NC2CCCCC2)N(C)C3=O)c1 (stereo not drawn)	i
CCC(C)NC(=O)c1ccc2c(=O)n(CC(C)C)c3nnc(SCC(=O)NC(C)(C)C)n3c2c1 (stereo not drawn)	i
CN1CCN(CCCNC(=O)C2CCc3sc(C(=O)N4CCCCCC4)cc3C2)CC1 (stereo not drawn)	i
CC(C)c1cc(-c2n[nH]c(=O)n2-c2ccc3c(ccn3C)c2)c(O)cc1O	+
CC1CCC(NC(=O)C2(C)Cn3c(cc4occc43)C(=O)N2C2CCCCC2)CC1 (stereo not drawn)	i
COc1ccc(C(=O)Nc2cnc(-c3ccc(Cl)cc3)nc2)cc1	i
CCOc1ccc(N2C(=O)c3cc(-c4ccco4)nn3CC2(C)C(=O)NC2CCCCCC2)cc1 (stereo not drawn)	i
CCCn1c(=O)c2ccc(Cl)cc2n2c(=O)n(CC(=O)c3cc(C)ccc3C)nc12	i
CC1=CC(=O)C2C(C)(C)CCCC2(C)C12CCC1(COC(=O)C1)O2 (stereo not drawn)	+
CC(C)CCNC(=O)CCc1nnc2n(Cc3ccccc3Cl)c(=O)c3ccccc3n12	i
O=C(OC[C@H]1O[C@H](O[C@H]2CO[C@H](CO)[C@@H](O)[C@@H]2O)[C@H](O)[C@@H](O)[C@H]1O)c1ccccc1	i
C#Cc1cccc(Nc2ncnc3cc(OC)c(OCCCCCCC(=O)NO)cc23)c1	+
CCCNc1ccc2ncc(-c3ccc4[nH]ncc4c3)n2n1	+
CC1CCCCC1NC(=O)C1(C)Cn2c(nc3ccccc32)C(=O)N1CCc1ccc(Cl)cc1 (stereo not drawn)	i
CC(C)c1cccc2c(-c3ccccc3)cc(-c3ccc(-c4ccc(C(=O)O)cc4)[nH]3)nc12	+
OCC1(Cc2ccccc2F)CCCN(c2nnnn2-c2ccccc2)C1 (stereo not drawn)	i
COc1ccc(C(=O)N[C@@H]2CCC[C@@H]2C(=O)NCc2ccc(C)o2)cn1	i
SMILES	Methyltransferases
CCCSCCCNC(=O)c1cc2n(n1)CC(C)(C(=O)NCc1ccc(C)cc1)N(C)C2=O (stereo not drawn)	i
Cc1ccc(S(=O)(=O)c2nnn3c2nc(N2CCOCC2)c2cc(Cl)ccc23)cc1C	i
O=C(c1cccc(OC2CN(C3CCCC3)C2)c1)N1CCCC1	i
CC(C)=CCn1c(-c2cc(C)oc2C)cn2cc(C(=O)N(C)CC(C)C)nc2c1=O	i
CCN(C(=O)Cn1c(=O)oc2cc(S(=O)(=O)N3CC(C)CC(C)C3)ccc21)c1ccccc1 (stereo not drawn)	i
C=C1C(=O)OC2/C=C(\CO)CC/C=C(\C=O)C(OC)C(OC(=O)C(C)CC)C12 (stereo not drawn)	+
COCCCN1C(=O)c2ccccc2CC1(C)C(=O)NC1CCCCCCC1 (stereo not drawn)	i
COC(=O)c1ncn2c1C(=O)N(c1cccc(OC)c1)C(C)(C(=O)NCc1ccccc1OC)C2 (stereo not drawn)	i
Cn1nc2n(Cc3ccccc3)c(=O)c3ccc(C(=O)NC4CCCC4)cc3n2c1=O	i

Source: PubChem (National Center for Advancing Translational Sciences (NCATS))
